Several values for one entry are separate records, joined by “and”; a condition that tells them apart may be missing. Equal entries are not always repeated.

Common to all, as to test: cell viability relative to vehicle control; higher = less cytotoxic
Settings in all cases: 10 µM

One assay concerns K562. In outline: (§1)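 CRISPR-edited SRSF2 P95 mutant and isogenic wild-type clones of four leukaemia lines were screened against Selleck bioactive, kinase and epigenetic probe libraries, with identity-inconsistent compounds removed. Compounds were acoustically dispensed into 384-well plates at a single 10 µM dose, with 2000 cells in 50 µL medium per well. After 48 h, supernatant was removed and CellTiter-Glo luminescence was read. Viability was expressed as percent of the on-plate DMSO vehicle control, analysed in Genedata Screener.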

The next assay concerns MARIMO. In outline:
as §1

In another assay the test system is MOLM14. In outline:
as §1

In another assay the test system is OCI-AML2. In outline:
as §1

As to `COc1cc2c(cc1O)C[C@H]1c3c(cc(O)c(OC)c3-2)CCN1C` [Boldine], the cell viability was 99.6% and 100% with K562 (SRSF2 genotype: SRSF2 P95H/wt); 99% with K562 (SRSF2 genotype: SRSF2 wt/wt); 94.1% in the assay with MARIMO (SRSF2 genotype: SRSF2 P95H/wt); 88.6% in the assay with MARIMO (SRSF2 genotype: SRSF2 wt/wt); 96.5% in the assay on MOLM14 (SRSF2 genotype: SRSF2 P95H/wt); 101% in the assay with MOLM14 (SRSF2 genotype: SRSF2 wt/wt). For the same compound, the cell viability in the assay with OCI-AML2 (SRSF2 genotype: P95H/wt) came out at 95.3%; in the assay with OCI-AML2 (SRSF2 genotype: wt/wt), 91%.
With `CN1C(=O)[C@@]23C[C@]4([C@]56C[C@@]78SS[C@@](CO)(C(=O)N7[C@H]5Nc5ccccc56)N(C)C8=O)c5ccccc5N[C@@H]4N2C(=O)[C@]1(CO)SS3` [Chaetocin], the cell viability with K562 (SRSF2 genotype: SRSF2 P95H/wt) was 0.42% and 0.29%; in the assay with K562 (SRSF2 genotype: SRSF2 wt/wt) it was 0.65%; in the assay with MARIMO (SRSF2 genotype: SRSF2 P95H/wt), 0.27%; in the assay on MARIMO (SRSF2 genotype: SRSF2 wt/wt) it was 0.33%; in the assay on MOLM14 (SRSF2 genotype: SRSF2 P95H/wt) it was 0.25%; with MOLM14 (SRSF2 genotype: SRSF2 wt/wt) it was 0.28%. The cell viability with OCI-AML2 (SRSF2 genotype: P95H/wt) is 0.23%; in the assay on OCI-AML2 (SRSF2 genotype: wt/wt), 0.24%.
Consider `CC(=O)O[C@@H]1[C@H]2[C@@H](OC(=O)Cc3ccccc3)[C@@H](C)C[C@]2(OC(C)=O)C(=O)/C(C)=C/[C@@H]2[C@H](CC[C@]13CO3)C2(C)C` [Euphorbia factor L1], for which the cell viability is 105% and 96.6% with K562 (SRSF2 genotype: SRSF2 P95H/wt); 100% in the assay with K562 (SRSF2 genotype: SRSF2 wt/wt); 89.8% in the assay on MARIMO (SRSF2 genotype: SRSF2 P95H/wt); 102% with MARIMO (SRSF2 genotype: SRSF2 wt/wt); 102% with MOLM14 (SRSF2 genotype: SRSF2 P95H/wt); 104% in the assay with MOLM14 (SRSF2 genotype: SRSF2 wt/wt). Also, the figures for the cell viability with OCI-AML2 (SRSF2 genotype: P95H/wt) and in the assay with OCI-AML2 (SRSF2 genotype: wt/wt) were 95.9% and 105%, respectively.
As for `O=S(=O)(CC1CS1)c1ccc(Oc2ccccc2)cc1` (configuration not stated), the cell viability in the assay on K562 (SRSF2 genotype: SRSF2 P95H/wt) is 88.7% and 98.8%; in the assay on K562 (SRSF2 genotype: SRSF2 wt/wt), 92.2%; in the assay with MARIMO (SRSF2 genotype: SRSF2 P95H/wt) it was 45.8%; in the assay with MARIMO (SRSF2 genotype: SRSF2 wt/wt), 73.1%; with MOLM14 (SRSF2 genotype: SRSF2 P95H/wt) it was 39.1%; in the assay with MOLM14 (SRSF2 genotype: SRSF2 wt/wt), 29.4%. The cell viability with OCI-AML2 (SRSF2 genotype: P95H/wt) was determined as 14.9%; in the assay on OCI-AML2 (SRSF2 genotype: wt/wt) it was 14.1%.

One may read the cell viability as a read-out of living cells in per cent, often relative to untreated cells.

Values taken from the supplement of paper PMC10981050.
